This is an account of results in the supplement of paper PMC8728848.

This is one part of a sample in which the strongest signals are shown more often than they occur.

Assay in all cases: glycan array binding signal (z-score within array); higher = stronger binding
Common to all, as to settings: glycan notation: IUPAC condensed, linker removed

In one experiment the test system is Gal3S4S(b1-4)GlcNAc. Summed up:
(§1)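 Glycan array binding is given as a within-array Z-score, which can be read as non-binding when negative. The arrays, 3228 of them, came from the Consortium for Functional Glycomics database and were retained only where the protein sequence was available. Z-scores were averaged across arrays of the same protein sequence at different concentrations or buffers and across linkers.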

The next experiment concerns Gal6P(b1-4)GlcNAc. Summed up: as §1
In a further experiment the test system is Gal6S(b1-3)GlcNAc6S. Summed up: as §1
For another experiment, the system named is Gal6S(b1-3)GlcNAc. Summed up:
as §1

In the next experiment the test system is Gal6S(b1-4)Glc6S. Summed up: as §1
A further experiment relates to Gal6S(b1-4)Glc. Summed up:
as §1

Experiment [1] relates to GalNAc(b1-3)Gal(a1-6)Gal(b1-4)Glc. Summed up:
as §1

Experiment [2] relates to GalNAc(b1-3)Gal(a1-4)Gal(b1-4)GlcNAc. Summed up:
as §1

The test system of a further experiment is GalNAc(b1-4)Gal(b1-4)Glc. Summed up: as §1
Experiment [3] concerns GalNAc(b1-4)GlcNAc(b1-2)Man(a1-3)[GalNAc(b1-4)GlcNAc(b1-2)Man(a1-6)]Man(b1-4)GlcNAc(b1-4)GlcNAc. Summed up: as §1
Another experiment relates to Gal3S6S(b1-4)GlcNAc6S. Summed up: as §1
The test system of a further experiment is GalNAc(a1-3)Gal. Summed up: as §1
The next experiment has as its system GalNAc(b1-3)GlcNAc. Summed up:
as §1

Another experiment concerns GalNAc(b1-3)GalNAc. Summed up:
as §1

In experiment [4] the test system is GalNAc(b1-4)GlcNAc(b1-3)GalNAc(b1-4)GlcNAc. Summed up: as §1
The next experiment concerns Gal4S6S(b1-4)GlcNAc. Summed up:
as §1

Experiment [5] relates to GalNAc(a1-3)GalNAc(b1-3)Gal(a1-4)Gal(b1-4)Glc. Summed up: as §1
For a further experiment, the system named is Gal6S(b1-4)GlcNAc. Summed up: as §1
The test system of a further experiment is GalNAc(b1-6)GalNAc. Summed up:
as §1

Epa22: the “glycan array binding signal (z-score)” value with Gal3S4S(b1-4)GlcNAc was -0.476; in the experiment with Gal6P(b1-4)GlcNAc, -0.491; in the experiment with Gal6S(b1-3)GlcNAc6S it was 2.55; in the experiment with Gal6S(b1-3)GlcNAc, 1.89; in the experiment with Gal6S(b1-4)Glc6S it was 7.08; with Gal6S(b1-4)Glc, 1.51. In addition, in experiment [1], the “glycan array binding signal (z-score)” value is -0.822.

For AgI/IIC123-GFP (Streptococcus mutans), the “glycan array binding signal (z-score)” value was -0.466 in the experiment with Gal3S4S(b1-4)GlcNAc, 1.61 in [2], -0.438 in the experiment on GalNAc(b1-4)Gal(b1-4)Glc and -0.272 in [3].

Regarding “AgI/II Vhelical-GFP (Streptococcus mutans)”, the “glycan array binding signal (z-score)” value is 1.08 with Gal3S6S(b1-4)GlcNAc6S, -0.061 in the experiment with GalNAc(a1-3)Gal and -0.152 in the experiment with GalNAc(b1-3)GlcNAc.

As for LcI (Legionella pneumophila), the “glycan array binding signal (z-score)” value with Gal3S6S(b1-4)GlcNAc6S is -0.439; in the experiment on GalNAc(b1-3)GalNAc, -0.554; in [4], -0.365.

For “SiiE (Salmonella typhimurium), A0A0H3NVH0”, the “glycan array binding signal (z-score)” value in the experiment on Gal4S6S(b1-4)GlcNAc is -0.799; in [5] it was -1.13.

Regarding “SpGH101 (Streptococcus pneumoniae), Q8DR60”, in the experiment on Gal6S(b1-3)GlcNAc, the “glycan array binding signal (z-score)” value was -0.229.

Regarding BambL (Burhholderia ambifaria), Q0B4G1, the “glycan array binding signal (z-score)” value in the experiment on Gal6S(b1-4)GlcNAc was -0.314; in [1], -0.314; with GalNAc(b1-4)Gal(b1-4)Glc, -0.316.

Take Actinohivin (Actinomycete K97): the “glycan array binding signal (z-score)” value in the experiment with GalNAc(a1-3)Gal is -0.192; with GalNAc(b1-6)GalNAc, -0.188.
